Test results taken from PubChem BioAssay (NCI).
This is part of a sample that, as a whole, favours compounds with a hit. Of some 83,000 tested, about 20% had one in any assay.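 Single-concentration screen, 48 h exposure, 96-well plates. Endpoint: percent growth. Below 10 = active.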 Values without a mark were called inactive. Active and inactive are the calls of the source.

Columns and labels:
Test in all cases: NCI-60 one-dose screen, 48 h (100 = growth as untreated, 0 = no growth, -100 = all killed)
Details in all cases: 10 µM unless noted
[1] = test system: SK-MEL-2 melanoma
[2] = test system: EKVX NSCLC
[3] = test system: SN12C renal
[4] = test system: UO-31 renal
[5] = test system: TK-10 renal
[6] = test system: ACHN renal
[7] = test system: CAKI-1 renal
[8] = test system: A498 renal
[9] = test system: CCRF-CEM leukemia
[10] = test system: MOLT-4 leukemia

| SMILES | growth [1] | growth [2] | growth [3] | growth [4] | growth [5] | growth [6] | growth [7] | growth [8] | growth [9] | growth [10] |
| --- | --- | --- | --- | --- | --- | --- | --- | --- | --- | --- |
| COc1ccc(-c2nn(-c3ccccc3)cc2/C=C2\SC(=O)NC2=O)cc1 | 100% | 85.2% | 90.8% | 80% | 99.7% | 96% | 83.2% | 72% | 91.9% | 96.4% |
| C=C1C(=O)O[C@H]2[C@H]1CC/C(Cn1cc(Cc3c[nH]c4ccccc34)nn1)=C\CC[C@@]1(C)O[C@@H]21 | 51.2% | 53.6% | 39.4% | -71.1% (active) | 14.7% | -36.1% (active) | 31.7% | 64.3% | -17.1% (active) | -1.1% (active) |
| CC/C=C\C[C@H](O)C/C=C1/C(=O)C=C[C@@H]1C/C=C\CCCC(=O)NC | 16.1% | 23.8% | -3.66% (active) | -76.8% (active) | -8.31% (active) | -86.1% (active) | 4.85% (active) | 56.1% | -14.6% (active) | -14.1% (active) |
| CN1C2CCC1/C(=C\c1ccc(Cl)cc1)C1=C2[C@@H](c2ccc(Cl)cc2)C(C#N)=C(N)O1 (some centres undefined) | 84.6% | 75.7% | 94% | 65.6% | 97% | 93.9% | 76% | 80% | 77.2% | 57.6% |
| COc1cc(/C=C2\CN(C(=O)CCN3CCC(=NO)CC3)C/C(=C\c3cc(OC)c(OC)c(OC)c3)C2=O)cc(OC)c1OC | -26.9% (active) | -36.1% (active) | -9.11% (active) | -96.2% (active) | -69.2% (active) | -44.2% (active) | -77.2% (active) | -87.2% (active) | -37.3% (active) | 2.41% (active) |
| CC1CN(Cc2ccco2)C(=S)N(c2ccccc2)C1=O (centres undefined) | 108% | 84.2% | 92% | 89.6% | 100% | 93.8% | 60.4% | 100% | 83.7% | 122% |
| CC(=O)O[C@H]1CC[C@]2(C)[C@H]3CC[C@@H]4[C@H]5[C@H](C(C)C)CC[C@]5(C(=O)OCC(CO)(CO)N=C(N)N)CC[C@@]4(C)[C@]3(C)CC[C@H]2C1(C)C | 102% | 88.7% | 13.7% | 55.1% | 88% | 83.4% | 81.1% | 113% | 11.3% | 0.198% (active) |
| O=c1c2c3c(sc2n2c(CCl)nnc2n1Cc1ccccc1)CCCC3 | -83.1% (active) | -35.4% (active) | -82.8% (active) | -83.2% (active) | -93.6% (active) | -100% (active) | -100% (active) | 92.5% |  | -18.4% (active) |
| O=C(/C=C/c1cc2ccccc2[nH]c1=O)/C=C/c1cc2ccccc2[nH]c1=O | 54% | 47.3% | 23.8% | -83.8% (active) | -14.8% (active) | -11.2% (active) | 31.9% | 30.4% | 17.8% | 31.6% |
| COc1ccc(-n2c(C)nc3c(c(C)nn3-c3ccccc3)c2=O)cc1 | 36.4% | 32% | 42% | 44.3% | 55.4% | 29.2% | 34.4% | -27.8% (active) | 8.6% (active) | 12.2% |
| COc1ccc2nc3cc(Cl)ccc3c(NCCNCC(O)CO)c2c1 (centres undefined) | 27.9% | 42% | 5.37% (active) | 48.9% | 32.3% | 26.8% | 71.9% | 8.45% (active) | 25% | 12.7% |
